BAZ2B block = BAZ2B (human) inhibition; Potency, µM (doses to about 114 µM), inactives show at the top dose activity change, negative = inhibition, usual class: inhibitors; AlphaScreen BAZ2B-H3K14Ac peptide displacement; 360,000 tested, 4.4% active; Q9UIF8; AID 504333; also: % is scaled to controls: 0 for no effect and ±100 for the full control effect; nearly all actives have a fitted effect of over 60% in size
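AlphaScreen displacement: compounds (up to 110uM) incubated 30 min at room temperature with a preformed 50 nM BAZ2B/50 nM biotinylated H3K14Ac peptide complex in PBS pH 7.4 with Tween-20. Donor and acceptor beads at 10 ug/mL final added, 20 min light-protected before reading.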
L3MBTL1 inh = inhibitors of human L3MBTL1; Q9Y468; AlphaScreen L3MBTL1–H3K9me1 peptide binding; Potency, µM (doses to about 57.1 µM), for inactives: at the top dose activity, negative = inhibition, most hits filed as inhibitors; 230,000 tested, 0.66% active; AID 485360; also: % is scaled to controls: 0 for no effect and ±100 for the full control effect; nearly all actives have a fitted effect of over 60% in size
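Read-out is AlphaScreen signal from streptavidin donor and nickel chelate acceptor beads (10 ug/mL final each) bridging L3MBTL1 (50 nM) and biotinylated K9-monomethylated H3(1-15) peptide (75 nM), after 30 min compound exposure at room temperature.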
Sfp inh = blocks B. subtilis Sfp PPTase activity; Biochemical Sfp PPTase activity, qHTS; Potency, µM, inactives show largest response in the series, negative = inhibition, actives largely listed as inhibitors; 310,000 tested, 3.5% active; AID 1490;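 also: the enzyme is Sfp with the accession as filed and its product quenches rhodamine fluorescence; 0% = enzyme reaction without inhibitor and -100% = no enzyme wells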
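With Hepes-Na pH 7.6 buffer containing 10 mM MgCl2, Sfp (15 nM) modified BHQ-2-YbbR (12.5 uM) using rhodamine-CoA (5 uM). Two reads 30 minutes apart at 525/598 nm yielded each well's rate.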
JMJD2A Tudor = inhibitors of human JMJD2A Tudor domain. AID 504339. AlphaScreen JMJD2A-Tudor / H3K4me3 peptide binding. 390,000 tested, 4.4% active. Potency, µM (titrated, usually from 114 µM), for the others: at the top dose activity change, negative = inhibition, hits mostly inhibitors. O75164; also: % is scaled to controls: 0 for no effect and ±100 for the full control effect; nearly all actives have a fitted effect of over 50% in size
G9a inh = G9a (human) methyltransferase inhibition; Q96KQ7; G9a H3K9 monomethylation, AlphaScreen, 2 h; Potency, µM (titrated, usually from 102 µM), inactives show at the highest dose activity, negative = inhibition, actives largely listed as inhibitors; 350,000 tested, 8.8% active; AID 504332; also: % is scaled to controls: 0 for no effect and ±100 for the full control effect; nearly all actives have a fitted effect of over 75% in size
Target sequence (Q96KQ7 913-1193 limits assumed): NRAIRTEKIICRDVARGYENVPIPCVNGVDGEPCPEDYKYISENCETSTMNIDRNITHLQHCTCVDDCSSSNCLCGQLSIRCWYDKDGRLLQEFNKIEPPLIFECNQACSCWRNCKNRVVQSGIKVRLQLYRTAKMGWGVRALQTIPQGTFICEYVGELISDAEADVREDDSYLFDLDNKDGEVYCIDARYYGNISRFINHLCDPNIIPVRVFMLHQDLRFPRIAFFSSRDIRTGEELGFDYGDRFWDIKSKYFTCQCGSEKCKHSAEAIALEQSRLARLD
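Enzyme 20 nM + cpd, 15 min RT; add b-H3K9 pep 500 nM / SAM 20 uM; 2 h RT; anti-H3K9me1 Ab 0.5 ug/mL + SA donor / anti-rabbit acceptor beads 20 ug/mL each, 10 min; AlphaScreen read.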
HP1b chromo inh = blocks HP1-beta chromodomain binding to methylated histone tails. P83916. AlphaScreen HP1-beta / biotin-H3K9me3 peptide binding. Potency, µM (top dose mostly 114 µM), for the others: at the top dose activity change, negative = inhibition, hits mostly inhibitors. 390,000 tested, 0.56% active; also: nearly all actives have a fitted effect of over 70% in size
Target sequence (P83916 whole entry, looked up): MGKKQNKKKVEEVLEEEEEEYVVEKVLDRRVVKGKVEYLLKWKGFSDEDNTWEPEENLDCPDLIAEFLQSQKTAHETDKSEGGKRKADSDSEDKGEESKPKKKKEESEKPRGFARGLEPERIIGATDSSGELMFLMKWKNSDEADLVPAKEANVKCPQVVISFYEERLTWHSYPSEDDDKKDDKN
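AlphaScreen: HP1-beta (50 nM) preformed 30 min with biotin-H3(1-18)K9me3 peptide (50 nM) in PBS pH 7.4, 0.01% Tween-20. Compound added for 30 min at RT, then streptavidin donor/nickel chelate acceptor beads (10 ug/mL) for 30 min.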
* marks the source's active call; other numbers are inactive results; ? = inconclusive; / = no result shown; ! = not confirmed by another sample; [ ] = dose if it differs, or a comment. Most compounds without a hit are left out; they make up all but 12% or so of the library. Calls follow the shape of the dose curve; as a rule, active = well fitted curve in the direction sought with a large enough effect; inconclusive = small, poorly fitted or top-dose-only effect, or another doubt; inactive = no such curve, though single readings can be large; an effect the other way counts as inactive or inconclusive. Potency is read from the fitted curve at half-maximal effect.

SMILES | BAZ2B block | L3MBTL1 inh | Sfp inh | JMJD2A Tudor | G9a inh | HP1b chromo inh
CCC(=O)N1CCN(c2ccc(NC(=O)COc3ccc(C)cc3C)cc2)CC1 | ? | / | -3% | -35% | ? | -19%
Brc1ccc(-c2cn3c(n2)SCC3)cc1 | ? | 15% | 2% | -15% | / | -1%
Cn1c(SCc2cccc3ccccc23)nnc1-c1ccco1 | -27% | -10% | 1% | -8% | 16µM* | 13%
CCOC(=O)C1(Cc2cccc(Cl)c2)CCCN(C(=O)c2cnn(CC)c2)C1 (stereo unspecified) | -4% | / | 3% | 0% | 25µM* | 24%
CC1Cc2ccccc2N1c1nc(C2CC2)nc2c1nnn2Cc1ccccc1 (stereo unspecified) | 23% | -14% | -7% | 48% | 32%[59 µM] | 73%
O=C(Nc1ccc(OC(F)(F)F)cc1)Nc1cccc([N+](=O)[O-])c1 | 5% | -6% | ? | -23% | -8% | 5%
COc1ccc(CC(=O)NNC(=O)c2cnccn2)cc1 | 4% | 22% | 56µM* | -8% | 7.9µM* | 31%
CN(CC1CCCO1)S(=O)(=O)c1ccc(C(=O)Nc2nc(-c3ccccn3)cs2)cc1 (stereo unspecified) | 28µM* | 32µM* | 17% | 50µM* | 4% | 17%
CC1CC(C)CN(CCC(=O)Nc2cccc(Cl)c2)C1 (stereo unspecified) | -13% | / | -5% | 0% | -35%[2.33 µM] | 29%
Cn1c(=O)c([N+](=O)[O-])c(NCc2ccccc2Cl)c2ccccc21 | -37% | -2% | -20% | -28% | / | 4%
CCN1CCN(C(=O)c2ccc(CNS(=O)(=O)c3cccc(OC)c3)cc2)CC1 | ? | / | 9% | -11% | 45µM* | 19%
C=CCn1c(-c2ccc(F)cc2)n[nH]c1=S | -23% | / | -20% | 7.1µM* | 20µM* | 26%
COC(=O)c1ccc2c(=O)n(CCCN3CCCC3=O)c(=S)[nH]c2c1 | 71µM* | 10% | -15% | ? | -30%[12.7 µM] | 27%
O=C(Oc1ccc(Cl)c2cccnc12)C12CC3CC(CC(C3)C1)C2 | 7% | -1% | ? | 22% | 8%[59 µM] | 110%
Cc1cc(C)c2c(c1)C1C=CCC1C(c1ccc(S(=O)(=O)N3CCOCC3)cc1)N2 (stereo unspecified) | -12% | -4% | 40µM* | -16% | 8.9µM* | 15%
COc1ccc(-c2csc3ncnc(N4CCN(c5cccc(OC)c5)CC4)c23)cc1 | -20% | / | 5% | -29% | / | -2%
CC(C)=NNc1cc([N+](=O)[O-])cc2c1C(=O)N(C)S2=O (stereo unspecified) | -16% | ? | 16µM* | -4% | 45µM* | 40%
COC1CCCCC1Nc1cc(C)cc(C)c1 (stereo unspecified) | 35µM* | / | -8% | 18µM* | 14µM* | 18µM*
O=C(Oc1ccc(-c2cnc3ccccc3n2)cc1)c1ccc(Cl)c([N+](=O)[O-])c1 | 9% | ? | 3% | -10% | ? | 7%
CC[n+]1ccccc1/C=C/Nc1ccccc1 | -6% | -23% | -5% | -12% | 45µM* | 38%
CCCCCCCCCCCCC/C=C/[C@@H](O)[C@H](CO)NC(=O)CCCCCCC | / | / | 35% | / | 20%[59 µM] | /
O=c1cc(COc2ccccc2Cl)nc2scc(-c3ccccc3)n12 | ? | / | / | -11% | 1%[59 µM] | 33%
CC1(C)CC(=O)C(N=Nc2cccnc2)=C(O)C1 | -6% | / | -20% | 35µM* | ? | 4%
CCOc1ccccc1NC(=O)COC(=O)C12CC3CC(CC(O)(C3)C1)C2 | 6% | 2% | / | -8% | ? | 28%
CCCNC(=O)OC[C@@H]1O[C@H](CCO/N=C(\C)CCC(=O)OC[C@@H]2O[C@H](c3ccccc3)C=C[C@@H]2Oc2ccc(OC)cc2)C=C[C@@H]1Oc1ccc(OC)cc1 | / | / | 11% | / | / | /
SMILES | BAZ2B block | L3MBTL1 inh | Sfp inh | JMJD2A Tudor | G9a inh | HP1b chromo inh
CC1=C(CCC(=O)O)c2cc3nc(cc4[nH]c(cc5[nH]c(cc1n2)c(C)c5C(C)O)c(C)c4C(C)O)C(C)=C3CCC(=O)O (stereo unspecified) | / | / | -16% | / | / | /
COc1ccc(C2Nc3ccccc3C(=O)N2Cc2cccc3ccccc23)cc1COc1ccc(NC(C)=O)cc1 (stereo unspecified) | / | / | / | 79µM* | / | /
COc1ccc(N2CCN(CC(=O)Nc3nc4c(s3)CC(C)CC4)CC2)cc1 (stereo unspecified) | / | ? | -11% | 50µM* | 10µM* | ?
COc1ccc(OC)c(C2=Nn3c(nnc3-c3cccc(OC)c3OC)SC2)c1 | / | / | 29% | -16% | / | /
CCc1nn2c(=O)cc(COC(=O)c3cccs3)nc2s1 | -13% | / | / | -12% | 4%[59 µM] | 61%
N#C/C(=C(/O)c1ccc(-c2cccc([N+](=O)[O-])c2)o1)c1nc2ccccc2s1 | 45µM* | / | 35µM* | ? | 45µM* | -6%
CC[C@H](C)[C@H](NC(=O)[C@H](C)NC(=O)[C@@H](N)C(C)C)C(=O)N[C@H](C(=O)N[C@H](C(=O)N[C@@H](CC(C)C)C(=O)N[C@H](C(=O)N[C@@H](CCCCN)C(=O)O)C(C)C)C(C)C)[C@@H](C)O | / | / | -2% | / | / | /
c1cc(CN2CCN(C3CCCCCC3)CC2)ccn1 | / | 3% | ? | 20µM* | 1.8µM* | ?
COc1ccc(-c2csc(NC(=O)c3ccoc3C)n2)cc1 | ? | -13% | ? | -14% | 50µM* | 0%
COc1ccccc1CNC(=O)[C@H](C)NC(=O)C1CCN(C(=O)[C@@H](N)CCSC)CC1 | ? | / | 2% | -16% | / | 55%
Cc1[nH]c2c(ccc3cccnc32)c1C | 35µM* | -22% | -29% | 45µM* | -33%[12.7 µM] | ?
O=C(NCC(c1ccco1)N1CCCCC1)c1cc2c(s1)CCCC2 (stereo unspecified) | 2% | -1% | / | -18% | 22%[12.7 µM] | 24%
CC(C)Nc1nc(C#N)nc(Nc2ccccc2)n1 | / | / | / | -16% | / | /
Nc1ncnc2c1ncn2[C@@H]1O[C@H](COP(=O)(O)OP(=O)(O)O)[C@@H](O)[C@H]1O | / | / | 50µM*! | / | 35%[59 µM] | /
Cc1nnc(N2C(=O)C(=O)/C(=C(/O)c3ccc4c(c3)OCCO4)C2c2ccc(F)cc2)s1 (stereo unspecified) | -25%[57.1 µM] | / | 2% | -18% | 45µM* | 80%

Assay outcomes deposited in PubChem BioAssay by National Center for Advancing Translational Sciences (NCATS).
